Structures can show the parent of a compound that is named as a salt. The full ranking holds about 2,000 compounds; the median of “fractional viability relative to vehicle” is about 0.91, and the lowest 2% start at about 0.045. The full list was thinned out, with the lowest values kept by preference.
System: TYKNU
Assay: fractional viability relative to vehicle; TYKNU is a high-grade serous ovarian cancer line; higher = less growth inhibition
Conditions: 72 h
In short: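 Drug treatment lasted 72 h, with cells grown at 37 °C in 5% CO2 in RPMI 1640 supplemented with 10% FBS. Beforehand, TYKNU control cells or their lentiCRISPRv2 knockout derivatives had been seeded at 500 cells per well into drug-stamped 384-well plates carrying a ~2100-compound library at 2 or 10 μM, in duplicate. Viability came from Cell Titer Glo luminescence, with averaged duplicate treatment wells normalised to duplicate control wells in the same plate position.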

[1] = 2uM, genotype: DNM1L knockout (sgDNM1L #1)
[2] = 2uM, genotype: sgCTRLA1 (non-targeting control)
[3] = 10uM, genotype: DNM1L knockout (sgDNM1L #1)
[4] = 10uM, genotype: sgCTRLA1 (non-targeting control)

| SMILES | fractional viability [1] | fractional viability [2] | fractional viability [3] | fractional viability [4] |
| --- | --- | --- | --- | --- |
| CCC1C/C(=C\c2cccnc2)C(=O)/C(=C/c2cccnc2)C1 (stereo not drawn) | 0.104 | 0.0876 | 0.0563 | 0.0253 |
| COc1cc2c(cc1OC)[C@@H]1Cc3ccc(OC)c(OC)c3CN1CC2 [Rotundine] | 1.17 | 1.06 | 1.18 | 1.01 |
| CC[C@]12C=CCN3CC[C@@]4(c5cc([C@@]6(C(=O)OC)C[C@@H]7C[C@@H](C(C)(F)F)CN(Cc8c6[nH]c6ccccc86)C7)c(OC)cc5N(C)[C@H]4[C@@](O)(C(=O)OC)[C@@H]1OC(C)=O)[C@@H]32 [Vinflunine Tartrate] | 0.191 | 0.144 | 0.142 | 0.114 |
| O=C(CCCCCN1C(=O)c2cccc3cccc(c23)C1=O)NO [Scriptaid] | 0.411 | 0.51 | 0.108 | 0.109 |
| O=C(O)C1=C[C@@H](O)[C@@H](O)[C@H](O)C1 [Shikimic Acid] | 0.996 | 1.17 | 0.84 | 1.06 |
| COCC[n+]1c2c(n(Cc3cnccn3)c1C)C(=O)c1ccccc1C2=O [YM155 (Sepantronium Bromide)] | 0.0411 | 0.0393 | 0.0214 | 0.0241 |
| COc1cc2ncnc(Sc3nnc(C)s3)c2cc1OC | 0.747 | 0.866 | 0.0591 | 0.0581 |
| O=C(C[S+]([O-])Cc1ccco1)NC/C=C\COc1cc(CN2CCCCC2)ccn1 (stereo not drawn) [Lafutidine] | 1 | 1.2 | 0.826 | 1.06 |
| O=C([O-])c1ccccc1O.[Na+] [Sodium salicylate] | 1.08 | 1.09 | 0.913 | 1.03 |
| CN1CCN(c2ccc3nc(-c4c(N)c5c(F)cccc5[nH]c4=O)[nH]c3c2)CC1 [Dovitinib (TKI258) Lactate] | 0.398 | 0.423 | 0.0366 | 0.0252 |
| CN1CCN(c2ccc3nc(-c4c(N)c5c(F)cccc5[nH]c4=O)[nH]c3c2)CC1 [Dovitinib (TKI-258, CHIR-258)] | 0.523 | 0.465 | 0.119 | 0.0963 |
| O=C(O)c1ccc(N2C(=O)/C(=C\c3ccc(-c4ccc([N+](=O)[O-])cc4)o3)C=C2c2ccccc2)cc1 | 0.851 | 0.873 | 0.899 | 0.776 |
| O=c1ncccn1[C@@H]1O[C@H](CO)[C@@H](O)[C@H]1O [Zebularine] | 0.97 | 1.06 | 0.676 | 0.938 |
| O=C(Nc1ccccc1)N1CCN(c2nc(-c3ccccc3)ns2)CC1 | 1.06 | 1.14 | 0.828 | 0.976 |
| COc1cc2c(Oc3ccc(NC(=O)C4(C(=O)Nc5ccc(F)cc5)CC4)cc3F)ccnc2cc1OCCCN1CCOCC1 | 0.628 | 0.631 | 0.0524 | 0.0418 |
| COc1cc2c(Nc3ccc(NC(=O)c4ccccc4)cc3)ncnc2cc1OCCCN1CCOCC1 | 0.862 | 0.959 | 0.266 | 0.22 |
| COc1cc2nccc(Oc3ccc(NC(=O)C4(C(=O)Nc5ccc(F)cc5)CC4)cc3)c2cc1OC | 1.15 | 1.17 | 0.615 | 0.64 |
| CCN(C(=O)c1c(O)c2c(Cl)cccc2n(C)c1=O)c1ccccc1 [Laquinimod] | 1.22 | 1.14 | 0.958 | 1.08 |
| CC[C@H](Nc1ncnc2[nH]cnc12)c1nc2cccc(F)c2c(=O)n1-c1ccccc1 [CAL-101 (Idelalisib, GS-1101)] | 0.947 | 1.11 | 0.863 | 0.971 |

| SMILES | fractional viability [1] | fractional viability [2] | fractional viability [3] | fractional viability [4] |
| --- | --- | --- | --- | --- |
| CN(C)CC(=O)Nc1ccc2[nH]c(=O)c3ccccc3c2c1 | 0.84 | 1.06 | 0.74 | 1.03 |
| Nc1nc(Nc2ccc3c(c2)CCC(N2CCCC2)CC3)nn1-c1cc2c(nn1)-c1ccccc1CCC2 (stereo not drawn) | 0.343 | 0.242 | 0.0232 | 0.0259 |
| CNC[C@@H](O)c1ccc(O)c(O)c1 [L-Adrenaline] | 0.842 | 1 | 0.784 | 0.91 |
| CC(C)Oc1ccc(C(=O)N[C@H](CNC(=O)CN(C)C)Cc2ccc(-c3cn4cccc([C@H](C)O)c4n3)cc2)cc1Cl | 0.413 | 0.508 | 0.29 | 0.438 |
| Clc1cccc(-c2nnnn2Cc2cccnc2)c1Cl | 0.755 | 0.927 | 0.755 | 0.73 |
| CS(=O)(=O)Nc1ccc([N+](=O)[O-])cc1Oc1ccccc1 [Nimesulide] | 0.973 | 1.1 | 0.922 | 1.01 |
| O=[N+]([O-])c1ccc2c(c1)S(=O)(=O)C=C2 [Stattic] | 0.0799 | 0.101 | 0.0327 | 0.0222 |
| O=C(O)c1cc(=O)[nH]c(=O)[nH]1 [Orotic acid (6-Carboxyuracil)] | 0.916 | 1.04 | 1.02 | 1.12 |
| COc1ccc([C@]2(C#N)CC[C@@H](C(=O)O)CC2)cc1OC1CCCC1 [Cilomilast] | 0.977 | 1.1 | 0.843 | 1.15 |
| CCc1c(Cl)c(O)c(Cl)c(O)c1C(=O)O[C@H]1[C@H](O)[C@H](OC)[C@H](OC/C2=C\C=C\C[C@H](O)/C(C)=C/[C@H](CC)[C@@H](O[C@@H]3OC(C)(C)[C@@H](OC(=O)C(C)C)[C@H](O)[C@@H]3O)/C(C)=C/C(C)=C/C[C@@H]([C@@H](C)O)OC2=O)O[C@@H]1C [Fidaxomicin] | 0.741 | 0.893 | 0.494 | 0.0966 |
| C[C@H]1O[C@@H](O[C@H]2[C@@H](O)C[C@H](O[C@H]3[C@@H](O)C[C@H](O[C@H]4CC[C@@]5(C)[C@H](CC[C@@H]6[C@@H]5C[C@@H](O)[C@]5(C)[C@@H](C7=CC(=O)OC7)CC[C@]65O)C4)O[C@@H]3C)O[C@@H]2C)C[C@H](O)[C@@H]1O [Digoxin] | 0.0546 | 0.0452 | 0.032 | 0.0309 |
| CCS(=O)(=O)N1CCC([C@@H](C)n2c(C)c(C(=O)NCc3c(OC)cc(C)[nH]c3=O)c3ccccc32)CC1 | 0.746 | 0.93 | 0.908 | 0.836 |
| NC(=O)NO [Hydroxyurea] | 0.92 | 1.14 | 0.948 | 1.16 |
| CC(C)c1cnn2c(NCc3ccccc3)cc(NCCCCCCN)nc12 | 1.09 | 1.13 | 0.83 | 0.972 |
| O=C(O)CCNC(=O)c1ccccc1 [Betamipron] | 0.922 | 1.11 | 0.923 | 0.986 |
| O=C(O)c1ccccc1 [Benzoic Acid] | 0.793 | 0.98 | 0.581 | 0.958 |
| CN(NC(=O)CC(=O)NN(C)C(=S)c1ccccc1)C(=S)c1ccccc1 [Elesclomol (STA-4783)] | 0.0609 | 0.0221 | 0.0751 | 0.0222 |
| O=CN1CC/C(=C/c2ccc3c(c2)OCO3)C1=O | 0.723 | 0.973 | 0.78 | 0.692 |
| OC[C@H]1O[C@@H](OCCc2ccc(O)cc2)[C@H](O)[C@@H](O)[C@@H]1O [Salidroside] | 0.968 | 1.14 | 0.842 | 1.07 |

| SMILES | fractional viability [1] | fractional viability [2] | fractional viability [3] | fractional viability [4] |
| --- | --- | --- | --- | --- |
| O=C(c1cc(Cc2n[nH]c(=O)c3ccccc23)ccc1F)N1CCN(C(=O)C2CC2)CC1 | 0.967 | 1.06 | 0.727 | 1.02 |
| CCN1CCN(Cc2ccc(Nc3ncc(F)c(-c4cc(F)c5nc(C)n(C(C)C)c5c4)n3)nc2)CC1 | 0.289 | 0.473 | 0.0303 | 0.0236 |
| C[N+](C)(C)C[C@H](O)CC(=O)[O-] [L-carnitine] | 1.12 | 1.14 | 0.8 | 1.07 |
| Cc1nnc(C(=O)NC(C)(C)c2nc(C(=O)NCc3ccc(F)cc3)c(O)c(=O)n2C)o1 [Raltegravir (MK-0518)] | 0.979 | 1.07 | 0.879 | 1.06 |
| CN(C)C(=S)NN=C(c1ccccn1)c1ccccn1 | 0.177 | 0.132 | 0.255 | 0.107 |
| O=C(Nc1cccc(Cl)c1)c1ccccn1 | 1.06 | 1.05 | 0.971 | 1.12 |
| Clc1ccc(NN=C(c2ccccc2)c2ccccn2)nc1 | 0.116 | 0.0468 | 0.0355 | 0.0108 |
| CCC[S+]([O-])c1ccc2[nH]c(NC(=O)OC)nc2c1 (stereo not drawn) [Albendazole Oxide] | 1.04 | 0.909 | 0.505 | 0.562 |
| CC1(C)CC(=O)c2c(C(F)(F)F)nn(-c3ccc(C(N)=O)c(N[C@H]4CC[C@H](OC(=O)CN)CC4)c3)c2C1 | 0.976 | 1.16 | 0.981 | 1.09 |
| CC[C@H](NC(=O)[C@H](C)NC)C(=O)N1C[C@@H](O)C[C@H]1Cc1c(-c2[nH]c3cc(F)ccc3c2C[C@@H]2C[C@H](O)CN2C(=O)[C@H](CC)NC(=O)[C@H](C)NC)[nH]c2cc(F)ccc12 [Birinapant] | 0.772 | 1.15 | 0.653 | 0.949 |
| CS(=O)(=O)N1CCN(Cc2cc3nc(-c4cccc5[nH]ncc45)nc(N4CCOCC4)c3s2)CC1 | 0.627 | 0.588 | 0.272 | 0.249 |
| COc1ccc(-c2nc(N3CCOCC3)c3sc(CN(C)c4ncc(C(=O)NO)cn4)cc3n2)cn1 | 0.0583 | 0.0505 | 0.0565 | 0.0395 |
| Cc1c(CN2CCN(C(=O)[C@H](C)O)CC2)sc2c(N3CCOCC3)nc(-c3cnc(N)nc3)nc12 | 0.214 | 0.238 | 0.175 | 0.15 |
| O=C(Nc1c(Cl)cncc1Cl)c1ccc(OC(F)F)c(OCC2CC2)c1 [Roflumilast] | 0.966 | 0.959 | 0.921 | 1 |
| Cc1cc(C)c(S(=O)(=O)n2cc(C)cc2C)c(C)c1 | 0.788 | 0.862 | 0.757 | 0.765 |
| CC(C)NC[C@H](O)COc1ccc(CCOCC2CC2)cc1 [Levobetaxolol HCl] | 1.13 | 1.21 | 0.846 | 1.27 |
| C=CC(=O)Nc1cc(Nc2nccc(-c3cn(C)c4ccccc34)n2)c(OC)cc1N(C)CCN(C)C | 0.614 | 0.895 | 0.0431 | 0.0512 |
| C=CC(=O)Nc1cc(Nc2nccc(-c3c[nH]c4ccccc34)n2)c(OC)cc1N(C)CCN(C)C | 0.324 | 0.409 | 0.0466 | 0.0525 |
| C=CC(=O)Nc1cccc(Nc2nc(Nc3ccc(NC4CN(CCF)C4)cc3OC)ncc2C(F)(F)F)c1 | 0.67 | 0.752 | 0.164 | 0.154 |

— the supplement of paper PMC5919970
